# The supplement of paper PMC8728848
# The sample as a whole holds a higher share of the strongest signals than the screen did.
# Columns and labels:
# Experiment in all cases: glycan array binding signal (z-score within array); higher = stronger binding
# Conditions in all cases: glycan notation: IUPAC condensed, linker removed
# [1] = target: Fuc(a1-2)Gal(b1-4)Glc6S
# In short: (§1)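 The Consortium for Functional Glycomics database supplied 3228 glycan arrays, of which those lacking an available protein sequence were dropped. The binding signal, a within-array Z-score, was averaged across arrays of the same protein sequence and across linkers. Negative scores can be read as non-binding.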
# [2] = target: Fuc(a1-2)[GalNAc(a1-3)]Gal(b1-4)[Fuc(a1-3)]GlcNAc
# In short: as §1
# [3] = target: Fuc(a1-2)[GalNAc(a1-4)]Gal(b1-4)GlcNAc
# In short: as §1
# [4] = target: Fuc(a1-2)[GalNAc(b1-3)]Gal
# In short: as §1
# [5] = target: Gal(a1-3)Gal
# In short: as §1
# [6] = target: Gal(a1-3)Gal(b1-4)Glc
# In short: as §1
# [7] = target: Gal(a1-4)Gal(b1-4)GlcNAc
# In short: as §1
# [8] = target: Gal(b1-3)[Fuc(a1-4)]GlcNAc(b1-3)Gal(b1-4)GlcNAc
# In short: as §1
# [9] = target: Gal(b1-3)[Fuc(a1-4)]GlcNAc(b1-3)Gal(b1-4)[Fuc(a1-3)]GlcNAc
# In short: as §1
# [10] = target: Gal(b1-4)GlcNAc(a1-6)Gal(b1-4)GlcNAc
# In short: as §1
# [11] = target: Gal(b1-4)GlcNAc(b1-3)Gal(b1-4)[Fuc(a1-3)]GlcNAc(b1-3)Gal(b1-4)[Fuc(a1-3)]GlcNAc
# In short: as §1
# [12] = target: Gal(b1-4)GlcNAc(b1-3)GalNAc
# In short: as §1
# [13] = target: Gal(b1-4)GlcNAc(b1-3)[Gal(b1-4)GlcNAc(b1-6)]Gal(b1-4)GlcNAc
# In short: as §1
# [14] = target: Gal(b1-4)GlcNAc(b1-6)Gal(b1-4)GlcNAc
# In short: as §1
# [15] = target: GalNAc(a1-3)Gal
# In short: as §1
# [16] = target: GalNAc(b1-3)Gal
# In short: as §1
# [17] = target: GalNAc(b1-3)Gal(a1-4)Gal(b1-4)GlcNAc
# In short: as §1
# [18] = target: GalNAc(b1-3)GalNAc
# In short: as §1
# [19] = target: GlcNAc(b1-3)Gal(b1-4)GlcNAc
# In short: as §1
# [20] = target: Man(a1-2)Man(a1-2)Man(a1-6)[Man(a1-3)]Man
# In short: as §1
# [21] = target: Man(a1-2)Man(a1-3)Man
# In short: as §1
# [22] = target: Man(a1-2)Man(a1-3)[Man(a1-6)]Man(a1-6)[Man(a1-2)Man(a1-3)]Man(b1-4)GlcNAc(b1-4)GlcNAc
# In short: as §1
# [23] = target: Neu5Ac(a2-3)Gal(b1-3)[Fuc(a1-4)]GlcNAc
# In short: as §1
# [24] = target: Neu5Ac(a2-3)Gal6S(b1-4)GlcNAc
# In short: as §1
# [25] = target: Neu5Ac(a2-3)GalNAc(b1-4)GlcNAc
# In short: as §1
# [26] = target: Neu5Ac(a2-6)Gal(b1-4)GlcNAc6S
# In short: as §1
# [27] = target: Neu5Ac(a2-8)Neu5Ac(a2-8)Neu5Ac(a2-8)Neu5Ac(a2-3)[GalNAc(b1-4)]Gal(b1-4)Glc
# In short: as §1
# [28] = target: Fuc(a1-2)Gal(b1-4)GlcNAc
# In short: as §1
# [29] = target: Fuc(a1-2)Gal(b1-4)GlcNAc(b1-2)Man(a1-3)[Fuc(a1-2)Gal(b1-4)GlcNAc(b1-2)Man(a1-6)]Man(b1-4)GlcNAc(b1-4)[Fuc(a1-6)]GlcNAc
# In short: as §1
# [30] = target: Fuc(a1-2)Gal6S(b1-3)GlcNAc
# In short: as §1
# [31] = target: Fuc(a1-2)Gal6S(b1-3)GlcNAc6S
# In short: as §1
# [32] = target: Fuc(a1-2)[Gal(a1-3)]Gal
# In short: as §1
# [33] = target: Fuc(a1-2)[Gal(a1-3)]Gal(b1-3)GlcNAc
# In short: as §1
# [34] = target: Fuc(a1-2)[Gal(a1-3)]Gal(b1-3)GlcNAc(b1-2)Man(a1-3)[Fuc(a1-2)[Gal(a1-3)]Gal(b1-3)GlcNAc(b1-2)Man(a1-6)]Man(b1-4)GlcNAc(b1-4)[Fuc(a1-6)]GlcNAc
# In short: as §1
# [35] = target: Fuc(a1-2)[Gal(a1-3)]Gal(b1-4)GlcNAc(b1-6)GalNAc
# In short: as §1
# [36] = target: Fuc(a1-2)[GalNAc(a1-3)]Gal(b1-3)GlcNAc(b1-2)Man(a1-3)[Fuc(a1-2)[GalNAc(a1-3)]Gal(b1-3)GlcNAc(b1-2)Man(a1-6)]Man(b1-4)GlcNAc(b1-4)[Fuc(a1-6)]GlcNAc
# In short: as §1
# [37] = target: Fuc(a1-3)[Gal(b1-4)]GlcNAc
# In short: as §1
# [38] = target: Fuc(a1-3)[Gal(b1-4)]GlcNAc(b1-6)GalNAc
# In short: as §1
# [39] = target: Gal(a1-3)Gal(b1-3)GlcNAc
# In short: as §1
# [40] = target: Gal(a1-3)Gal(b1-3)GlcNAc(b1-2)Man
# In short: as §1
# [41] = target: Gal(a1-3)Gal(b1-3)GlcNAc(b1-2)Man(a1-3)[Gal(a1-3)Gal(b1-3)GlcNAc(b1-2)Man(a1-6)]Man(b1-4)GlcNAc(b1-4)GlcNAc
# In short: as §1
# [42] = target: Gal(a1-3)Gal(b1-3)GlcNAc(b1-3)GalNAc
# In short: as §1
# [43] = target: Gal(a1-3)Gal(b1-4)GlcNAc(b1-2)Man(a1-3)[Gal(a1-3)Gal(b1-4)GlcNAc(b1-2)Man(a1-6)]Man(b1-4)GlcNAc(b1-4)GlcNAc
# In short: as §1
# [44] = target: Gal(a1-3)Gal(b1-4)[Fuc(a1-3)]GlcNAc
# In short: as §1
# [45] = target: Gal(a1-3)GalNAc
# In short: as §1
# [46] = target: Gal(a1-3)[Gal(a1-4)]Gal(b1-4)GlcNAc
# In short: as §1
# [47] = target: Gal(b1-3)GalNAc(b1-3)Gal
# In short: as §1
# [48] = target: Gal(b1-3)GlcNAc(b1-2)Man(a1-3)[Gal(b1-3)GlcNAc(b1-2)Man(a1-6)]Man(b1-4)GlcNAc(b1-4)[Fuc(a1-6)]GlcNAc
# In short: as §1
# [49] = target: Gal(b1-3)GlcNAc(b1-3)Gal(b1-4)GlcNAc(b1-2)[Gal(b1-3)GlcNAc(b1-3)Gal(b1-4)GlcNAc(b1-6)]Man(a1-6)[Gal(b1-3)GlcNAc(b1-3)Gal(b1-4)GlcNAc(b1-2)Man(a1-3)]Man(b1-4)GlcNAc(b1-4)[Fuc(a1-6)]GlcNAc
# In short: as §1
# [50] = target: Gal(b1-3)GlcNAc6S
# In short: as §1
# [51] = target: Gal(b1-3)[Fuc(a1-4)]GlcNAc
# In short: as §1
# [52] = target: Gal(b1-3)[Fuc(a1-4)]GlcNAc(b1-6)GalNAc
# In short: as §1
# [53] = target: Gal(b1-4)GlcNAc(b1-2)Man
# In short: as §1
# [54] = target: Gal(b1-4)GlcNAc(b1-2)[Gal(b1-4)GlcNAc(b1-4)]Man(a1-3)[GlcNAc(b1-4)][Gal(b1-4)GlcNAc(b1-2)[Gal(b1-4)GlcNAc(b1-6)]Man(a1-6)]Man(b1-4)GlcNAc(b1-4)GlcNAc
# In short: as §1
# [55] = target: Gal(b1-4)GlcNAc(b1-3)Gal(b1-4)GlcNAc
# In short: as §1
binder,measurement,setting,value
CBM32-5 (Clostridium perfringens) (protein) MGSSHHHHHHSSGLVPRGSHMASALPQGNMKATATSEHPDVGNEGLAKFAIDGKENTIWHTKYNPVEELPQSITLELGGSYEINKFTYLPRSGAKNGNITKYELHVSEDGNNFRKISEGNWDDSGSLKTLKFNSTKATHVKLVALEGVGGFASAAELNVFA,glycan array binding signal (z-score),[1],-0.037
same,glycan array binding signal (z-score),[2],-0.639
same,glycan array binding signal (z-score),[3],9.74
same,glycan array binding signal (z-score),[4],6.11
same,glycan array binding signal (z-score),[5],-0.718
same,glycan array binding signal (z-score),[6],2.12
same,glycan array binding signal (z-score),[7],0.124
same,glycan array binding signal (z-score),[8],-0.65
same,glycan array binding signal (z-score),[9],-0.543
same,glycan array binding signal (z-score),[10],0.343
same,glycan array binding signal (z-score),[11],-0.59
same,glycan array binding signal (z-score),[12],0.285
same,glycan array binding signal (z-score),[13],3.1
same,glycan array binding signal (z-score),[14],0.749
same,glycan array binding signal (z-score),[15],2.91
same,glycan array binding signal (z-score),[16],4.11
same,glycan array binding signal (z-score),[17],1.22
same,glycan array binding signal (z-score),[18],0.845
same,glycan array binding signal (z-score),[19],-0.249
same,glycan array binding signal (z-score),[20],-0.584
same,glycan array binding signal (z-score),[21],-0.091
same,glycan array binding signal (z-score),[22],-0.536
same,glycan array binding signal (z-score),[23],-0.236
same,glycan array binding signal (z-score),[24],-0.395
same,glycan array binding signal (z-score),[25],-0.526
same,glycan array binding signal (z-score),[26],-0.183
same,glycan array binding signal (z-score),[27],-0.621
FimA-N2 (Actinomyces oris) (protein) MHHHHHHSSGVDLGTENLYFQSNAWIYDVNVYPKNEAIDVDKTIQAQKLNGYGVGSLIKFPVESTAPTLDAKSFYKYFQLKDTLDERLSEVTATDVSLEGTPLQPTDYKVETKQQTVTVTFTAEGLKKIKAAPGKKVSAVFQGKVTKAGNGAITNRAQVISDTLYAEQPPTPETPPTDPENPPTSDEVISRWGDLSIKKVDTHQQGQTKA,glycan array binding signal (z-score),[28],0.416
same,glycan array binding signal (z-score),[29],2.43
same,glycan array binding signal (z-score),[30],1.35
same,glycan array binding signal (z-score),[31],3.98
same,glycan array binding signal (z-score),[32],1.78
same,glycan array binding signal (z-score),[33],-0.75
same,glycan array binding signal (z-score),[34],-0.838
same,glycan array binding signal (z-score),[35],2.61
same,glycan array binding signal (z-score),[36],-0.909
same,glycan array binding signal (z-score),[3],0.482
same,glycan array binding signal (z-score),[37],-0.144
same,glycan array binding signal (z-score),[38],-0.225
same,glycan array binding signal (z-score),[39],1.02
same,glycan array binding signal (z-score),[40],2.25
same,glycan array binding signal (z-score),[41],0.101
same,glycan array binding signal (z-score),[42],-0.826
same,glycan array binding signal (z-score),[43],-1.06
same,glycan array binding signal (z-score),[44],-1.47
same,glycan array binding signal (z-score),[45],-0.66
same,glycan array binding signal (z-score),[46],2.77
same,glycan array binding signal (z-score),[47],-0.678
same,glycan array binding signal (z-score),[48],2.23
same,glycan array binding signal (z-score),[49],3.71
same,glycan array binding signal (z-score),[50],-0.106
same,glycan array binding signal (z-score),[51],0.004
same,glycan array binding signal (z-score),[52],-0.651
same,glycan array binding signal (z-score),[53],-0.413
same,glycan array binding signal (z-score),[54],-0.356
same,glycan array binding signal (z-score),[55],1.55
same,glycan array binding signal (z-score),[14],-0.5
